Among the data in PubChem BioAssay (NCATS) are Potency values, retold here.

The structures appear in SMILES notation. Values without a mark were called inactive. The rule behind the calls is not given here.
Potency is the fitted concentration of half-maximal effect.

The experiment deals with HIV-1 nucleocapsid protein NCp7 (binding to TG oligonucleotide). The experiment in a line: HIV Nucleocapsid (AID 346).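 Note: potency is for inhibitors that block NC binding and lower polarization.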 As to conditions: HIV-1 NC / fluorescein-TGTGTGTG probe, fluorescence polarization. In a few lines:
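10 nM TG4xF probe with 100 nM nucleocapsid protein in high-salt Hepes pH 7.5 (250mM NaCl) containing 1uM ZnCl2 and reducing agents. Compound inhibition of binding was read as fluorescein polarization after 1 hr at room temperature.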
Take `Cc1cnc(CNc2cc(-c3ccccc3C)ncn2)cn1`: the Potency was above 20 µM.

Take `Cc1noc(C)c1C(=O)N1CCC2(CC1)CCN(c1ccncc1)CC2`: the Potency was above 20 µM.

Turning to `COCC(=O)N1CCC2(CC1)CN(Cc1cc(C(F)(F)F)cc(C(F)(F)F)c1)C2`, the Potency is above 20 µM.

Consider `CC(=O)NCCNc1nc(-c2ccc3c(c2)OCO3)nc2ccccc12`, for which the Potency is above 20 µM.

Take `N#Cc1ccc(CN2CCC3(CC2)CCN(C(=O)c2cccc(F)c2)CC3)cc1`: the Potency is above 20 µM.

In the case of `CC(C)CN1CC[C@@]2(CCCN(C(=O)c3csnn3)C2)C1`, the Potency was above 20 µM.

As for `Cc1noc(C)c1C(=O)N1CCC[C@@]2(CCN(C(=O)Nc3ccccc3)C2)C1`, the Potency is above 20 µM.

Consider `COc1ccc(NC(=O)N2CCC3(CC2)CCN(C(=O)c2csnn2)CC3)cc1`, for which the Potency was above 20 µM.

Consider `O=C(c1ccncc1)N1CCC2(CCN(Cc3ccccc3)CC2)CC1`, for which the Potency was above 20 µM.

On to `COc1cccc(Cn2c(=O)c(-c3ccc(Cl)cc3)nc3cncnc32)c1`, for which the Potency is above 20 µM.

With `Cc1noc(C)c1-c1nc(N2CCOCC2)c2ccccc2n1`, the Potency is above 20 µM.

In the case of `O=c1c(-c2cccc(Cl)c2)nc2cncnc2n1Cc1ccccc1`, the Potency was above 20 µM.

For `Clc1ccccc1-c1nccc(NCc2ccccc2)n1`, the Potency is above 20 µM.

As for `COc1ccc(C(=O)N2CCC3(CCCN(C(=O)NC(C)C)C3)CC2)cc1`, the Potency is above 20 µM.

Take `COCCn1c(=O)c(-c2ccc(OC)cc2)nc2cnc(N3CCN(C)CC3)nc21`: the Potency is above 20 µM.

In the case of `COc1ccccc1CN1CC[C@@]2(CCCN(S(C)(=O)=O)C2)C1`, the Potency is above 20 µM.

On to `CC(C)NC(=O)N1CC[C@@]2(CCCN(C(=O)c3ccco3)C2)C1`, for which the Potency was above 20 µM.

For `COc1ccccc1-c1cncnc1-n1ccnc1`, the Potency was above 20 µM.

Take `O=C(c1csnn1)N1CCC2(CC1)CCN(c1ccncc1)CC2`: the Potency was above 20 µM.

With `CS(=O)(=O)N1CCC[C@@]2(CCN(c3ccncc3)C2)C1`, the Potency is above 20 µM.

For `COCC(=O)N1CCC2(CC1)CCN(c1ccncc1)CC2`, the Potency was above 20 µM.

`O=C(c1cccc(F)c1)N1CCC2(CC1)CCN(c1ccccc1)CC2`: the Potency was above 20 µM.

For `COc1cccc(Nc2ncc3nc(-c4cccs4)c(=O)n(CCC#N)c3n2)c1`, the Potency is above 20 µM.

Take `O=c1c(CCc2ccccc2)nc2cnc(N3CCNCC3)nc2n1C1CC1`: the Potency is above 20 µM.

As to `COc1ccccc1-c1cncnc1NCc1cccs1`, the Potency was above 20 µM.

With `COc1ccc(NC(=O)N2CCCC3(CCN(C(=O)c4csnn4)CC3)C2)cc1`, the Potency was above 20 µM.

For `COc1ccccc1-c1nc(Nc2ccncc2)c2ccccc2n1`, the Potency was above 20 µM.

On to `Cc1noc(C)c1-c1nccc(N(C)C)n1`, for which the Potency is above 20 µM.

On to `COc1ccc(-n2c(=O)c(-c3cccs3)nc3cnc(Oc4ccccc4)nc32)cc1`, for which the Potency was above 4 µM.

Regarding `Cc1cnc(CNc2nc(-c3ccoc3)nc3ccccc23)cn1`, the Potency is above 20 µM.

Take `O=C(c1csnn1)N1CCC2(CC1)CN(Cc1cc(C(F)(F)F)cc(C(F)(F)F)c1)C2`: the Potency was above 20 µM.

On to `O=c1c(-c2cccs2)nc2cncnc2n1Cc1ccccc1`, for which the Potency was above 20 µM.

On to `COc1ncc2nc(-c3ccc(F)cc3)c(=O)n(-c3ccccc3)c2n1`, for which the Potency is above 20 µM.

In the case of `CCNc1ncc2nc(-c3ccc(F)cc3)c(=O)n(Cc3ccc(F)cc3)c2n1`, the Potency was above 20 µM.

With `CNc1nc(-c2cccc(NS(C)(=O)=O)c2)nc2ccccc12`, the Potency was above 20 µM.

Consider `CN(C)C(=O)c1ccc(-c2cncnc2NCc2ccccc2)cc1`, for which the Potency was above 20 µM.

Consider `CN(C)c1ncc2ncc(=O)n(CCc3ccccc3)c2n1`, for which the Potency was above 20 µM.

In the case of `COCC(=O)N1CCC2(CC1)CN(c1cccc(-c3ccccc3)c1)C2`, the Potency was above 20 µM.

For `COc1ccc(CNc2nc(-c3c(C)noc3C)nc3ccccc23)c(OC)c1`, the Potency is above 20 µM.
